Assay results published in the supplement of paper PMC10681739.

Legend:
[1] = target: T1, ETS1 (UniProt P14921); test: ETS1 binding intensity (PBM fluorescence), ETS1 alone (arbitrary fluorescence units); higher = stronger binding; details: ETS1 concentration 1 nM; RUNX1 concentration 0 nM
T1 sequence: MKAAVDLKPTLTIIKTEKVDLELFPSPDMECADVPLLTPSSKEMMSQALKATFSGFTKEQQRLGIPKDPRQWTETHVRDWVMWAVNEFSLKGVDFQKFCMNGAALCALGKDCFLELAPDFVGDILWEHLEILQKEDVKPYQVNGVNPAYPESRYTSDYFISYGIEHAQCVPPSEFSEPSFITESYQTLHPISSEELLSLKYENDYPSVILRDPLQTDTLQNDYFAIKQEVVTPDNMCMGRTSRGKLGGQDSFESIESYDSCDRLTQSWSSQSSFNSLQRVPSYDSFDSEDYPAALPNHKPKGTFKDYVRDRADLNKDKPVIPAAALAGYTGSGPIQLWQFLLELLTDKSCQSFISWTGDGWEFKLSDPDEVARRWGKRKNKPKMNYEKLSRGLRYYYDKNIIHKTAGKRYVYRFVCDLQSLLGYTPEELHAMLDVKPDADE

[2] = target: RUNX1 (UniProt Q01196); test: RUNX1 binding intensity (PBM fluorescence), RUNX1 alone (arbitrary fluorescence units); higher = stronger binding; details: RUNX1 concentration 2 nM; ETS1 concentration 0 nM
RUNX1, sequence (Q01196 whole entry): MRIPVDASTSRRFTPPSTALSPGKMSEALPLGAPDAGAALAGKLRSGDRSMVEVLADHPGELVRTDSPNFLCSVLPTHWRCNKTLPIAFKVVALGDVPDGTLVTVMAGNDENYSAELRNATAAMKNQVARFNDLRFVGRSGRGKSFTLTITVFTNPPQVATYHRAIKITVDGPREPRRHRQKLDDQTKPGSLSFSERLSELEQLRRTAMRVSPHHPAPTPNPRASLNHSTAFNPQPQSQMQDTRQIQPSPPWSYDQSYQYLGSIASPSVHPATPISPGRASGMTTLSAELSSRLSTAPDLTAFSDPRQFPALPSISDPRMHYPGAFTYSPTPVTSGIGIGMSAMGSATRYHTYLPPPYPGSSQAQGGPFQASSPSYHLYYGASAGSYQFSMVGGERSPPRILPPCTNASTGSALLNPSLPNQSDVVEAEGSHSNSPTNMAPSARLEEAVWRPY
Experimental: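 Cooperative gcPBM on 36-bp genomic probes with neighbouring ETS1 and RUNX1 sites. Recombinant human RUNX1 (2 nM) was incubated alone or with ETS1 (25 nM) and detected with anti-RUNX1 antibody plus Alexa488 secondary. Values are medians over 4 replicate spots; the RUNX1+ETS1 data were normalised to the RUNX1-only data. The probes sit in constant array flanks that are not printed.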

[3] = target: T1, ETS1; test: ETS1 binding intensity (PBM fluorescence) in presence of RUNX1, normalised to ETS1-only experiment (arbitrary fluorescence units); higher = stronger binding; details: ETS1 concentration 1 nM; RUNX1 concentration 25 nM
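Throughout, for RUNX1 binding intensity (PBM fluorescence), RUNX1 alone: Full-length recombinant human RUNX1 bound to double-stranded 36-bp genomic probes on a high-density microarray, scored as Alexa488 fluorescence per spot via anti-RUNX1 antibody, median of four replicate spots.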

Row | Sequence | ETS1 binding intensity [1] | RUNX1 binding intensity [2] | ETS1 binding intensity [3]
1 | TTCTTCCCCCTTCCGGTCGCTGAGTGGTTGAGGCCG | 4140 | 898 | 3610
2 | GCTCCGCTTCCGGGAGGCGGGGCTTCTGCGGGTTCC | 698 | 737 | 2520
3 | GTTCCTAGGCAGGCAGGATGTGGCTATAAGCTACAT | 4700 | 819 | 6220
4 | CTTAGTGTTTGAGGATGTGGGTTTTACAATCAGATC | 845 | 769 | 2490
5 | GTGAGCCTGTAAAGGAAATTGAGGTTATGTGGCTCA | 981 | 694 | 1770
6 | AAACCAGAGGAAGTGGATTCCAACCACAAACCTCAC | 750 | 1080 | 4210
7 | TGGCTGTGAGCTGCAGGATGTGGTCAGGAGAGGAAG | 2180 | 804 | 19700
8 | TTCATTTCTACCTTCCTGTGGTCTTTTTGCCTCCGA | 512 | 1860 | 470
9 | GCGCCCCGCTTCCGGGGCCGCCCTAAACCGCGGCCG | 944 | 1520 | 2870
10 | TCATAAGGAAGTGGAGTGTAGTAACCACAGGCCCCG | 417 | 829 | 1100
11 | GCCATTAAAGCAGCTTCCTGTGGGCGCGGCGCAGGA | 888 | 753 | 867
12 | AGCACTTCCGTTTGGGCAGGGCTGCGGGCCGGAGGG | 911 | 746 | 831
13 | CTTCTACTTCCTGCCCCGCCCCCAGCTGTGGTCACA | 1420 | 1490 | 3150
14 | GCGCCCGGAAGGAAGGCTGGGGTAGGTTGTGGTTTC | 476 | 830 | 2740
15 | GAGTACAGGAAATGCAAAGTAAAACCACAGTGAGAT | 1460 | 904 | 4550
16 | CCACTGCTTCCGCCTTCTCTGCTGGCTGCGGGGAGC | 545 | 904 | 516
17 | GCTCATTTATGCATCCTGTGGTCTGTGTGTGTTTCG | 569 | 984 | 831
18 | CACCCATAGCACCCCGGAAACCACCTCCACCACCTG | 1890 | 1390 | 2240
19 | TGCCGGGCCCCGGATGTCACCGCAGCCGCCATCTTA | 2460 | 968 | 6730
20 | CCTGTCCGGAAGTCCTGAGAGGGAATCGCCCGCAAA | 2300 | 963 | 5360
21 | GCCTGAGCGGAAACCCGGCGCCACCACAAGATGGCA | 637 | 990 | 2040

Row | Sequence | ETS1 binding intensity [1] | RUNX1 binding intensity [2] | ETS1 binding intensity [3]
22 | TCATTCTCTGATAAAGGAAGTGGTTACAGCACAATT | 2910 | 822 | 10200
23 | GCTGACCCGGAAGCGCTCGTGACCACCATCTCCGAC | 1760 | 912 | 2590
24 | GGACTCTGGCAGGAAGCTGTTTGTGGTTGTCACACC | 3140 | 796 | 11000
25 | CTACTTTCCGGTCAACGCGGCCTGCGGTACCACCTC | 438 | 1160 | 720
26 | GCTCTTCACTTCCTGTGGCTCCCGCAGCGGCCGCCG | 1920 | 1090 | 1560
27 | GAGCTGCTCCGGAAGGGTGGTGTGTGGTCAACCTTG | 759 | 876 | 1520
28 | TGCGACGGAAGCAGGAACTTGCTAACCACAAAACCC | 1350 | 1790 | 13200
29 | CTCAGCTCCGCGGAAGTTGCGGTAAGTGGAGCTTTG | 962 | 2210 | 8730
30 | TGCAGTCGTGAAAAAGGAAGTGGTTAAAGTGGATAC | 2880 | 836 | 9240
31 | ACACAAACAGGAAGTGTTTGTGGTCCCTGCCTTTAG | 7210 | 748 | 14500
32 | GGGGCAGCTTCCGGCAGGAGAGCCCGCATTCACGGC | 731 | 1370 | 751
33 | CCGCGAGCCGTCACTTCCTGTGGGCTGGGCCGAGCC | 1910 | 924 | 2470
34 | AACAAAGAGAGAGGAAGTGGGTTGGGCGGGGGGGGT | 1880 | 1010 | 1990
35 | AGTTGGTTCCTTCCGGTGGGTTTGTGGGCTTGGGGT | 1400 | 763 | 2230
36 | ATTTTTCCTTCCTTCTCCCGTCCCCGCAGAGTGCAA | 507 | 1540 | 465
37 | TTTACAGGAAATATCCAGAACAGGTAAACCCACAGA | 778 | 796 | 1630
38 | GCAGAACCAGAAACAGGATGTGGGTTCCCCTTTAAG | 7390 | 826 | 18900
39 | GAGGCGACCCACATCCGCTGTGCGGGGGCAACTGCA | 957 | 729 | 1270
40 | GTGCCGGCGGCCGGATGTGGGCGGGGCCACGGGGAG | 8590 | 753 | 16200
41 | TCTAGTTCTGGTTTCCGGACCGCATTCGGAACTAGA | 1000 | 786 | 1390
42 | GTTTGAAGGGAAGTGGGTGTTGACCTGCGGGCAACT | 483 | 806 | 948
